# HSF1 inh: HSF1 inhibition; 300,000 compounds, 0.77% hits; AID 2098; activity change, negative = inhibition, % at 7.5 µM (by protocol); NIH3T3-HGL HSE-luciferase, MG132-induced, luminescence 8 h; hits give low values;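 active = more than half of replicate wells show activity change below -50%, luminescence cut by over half; inconclusive = some wells, but at most half, below -50%; inactive = no replicate well below -50%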;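 note: luciferase reports HSF-1 transcriptional activity via heat shock element; 0% = median of DMSO wells and -100% = zero luminescence signal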
# TRAIL sens C8: sensitizes caspase-8 expressing cells to TRAIL. 360,000 compounds, 1% hits. inhibition (viability loss, TRAIL sensitization), % at 10 µM. NB7+C8 cells + TRAIL, ATPlite viability luminescence;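 active = compounds causing at least 50% loss of cell viability in the single-dose screen, relative to plate controls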
# STAT1 blocker: STAT1 signaling inhibition; NIH 3T3 STAT1-luciferase reporter, IFN-gamma, luminescence; inhibition, % at 5.5 µM; 200,000 compounds, 0.35% hits; AID 920;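 active = inhibition above a set limit, the mean inhibition across all tested compounds plus 3 SD, cut at about 34% in these data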;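 note: 0% = IFN-gamma with DMSO and 100% = IFN-gamma with 300 µM nifuroxazide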
# PPC-1+TRAIL kill: kills PPC-1 cancer cells in the presence of TRAIL; PPC-1 cells + TRAIL, ATPLite viability luminescence; cell killing (% activity), % at 4 µM or 5 µM; 220,000 compounds, 0.41% hits; AID 1443;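 active = cell killing above 50% in the first pass at 4 µM, then a duplicate retest at 5 µM averaging 50% or more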;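 note: plate controls were cells with TRAIL plus DMSO for no effect and medium-only wells lacking cells for full effect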
# STAT3 inh: inhibitors of IL-6 induced STAT3 signaling. U3A cells, IL-6 STAT3-luciferase reporter, luminescence; host cell line lacks STAT1. inhibition, % at 5.5 µM. 190,000 compounds, 0.89% hits;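 active = inhibition above the mean inhibition across all screened compounds plus 3 SD, cut at about 44% in these data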;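 note: 0% = DMSO only wells and 100% = 100 µM nifuroxazide control wells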
# HSP90 refold inh: blocks HSP90-mediated luciferase refolding in reticulocyte lysate; Rabbit reticulocyte lysate, luciferase refolding luminescence, 3 h; inhibition, % at 5.6 µM; 290,000 compounds, 0.91% hits; AID 1789;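 active = inhibition above the screen-wide mean plus 3 SD, computed separately per campaign, cut at about 16% in these data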;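 note: 0% = DMSO wells and 100% = 60 µM geldanamycin wells; inhibitors lower the luminescence because luciferase stays unfolded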
# * hit, by the source's call; ? = inconclusive; . = no result given. Rows were chosen to be rich in hits. Some 2.4% of all compounds tested hit in one or more screens of this group.
SMILES,HSF1 inh,TRAIL sens C8,STAT1 blocker,PPC-1+TRAIL kill,STAT3 inh,HSP90 refold inh
CN1CCN(Cc2c(O)ccc3occ(C(=O)c4ccccc4)c23)CC1,-3,-9,-3,2,-1,2
CCN(CC(=O)Nc1cccc(OC)c1)C(=O)C1CC(=O)N(Cc2ccccc2Cl)C1 (centres undefined),.,-11,.,.,.,.
COc1ccc2[nH]c(C(=O)O)c(CCN3C(=O)c4ccc(C(=O)O)cc4C3=O)c2c1,-9,7,.,.,.,0
COc1ccc(/C=C2\CCc3ccccc3C2=O)cc1O,-1,66*,.,.,.,4
CC(C)c1ccc2nc(NC(=O)C3CC3)sc2c1,4,14,.,.,.,-3
COc1ccc(F)cc1C(=O)C1CCCN(Cc2cccn2-c2ccccn2)C1 (centres undefined),-64*,11,-4,12,-2,-4
COc1cccc2c1C(=O)C=C(C)C2=O,-1,-6,-6,27,-8,15
COc1cc2c(cc1OC)/C(=C/C(=O)c1ccc(C)cc1)NCC2,-80*,-9,.,.,.,-1
C[C@H]1CN([C@@H](C)CO)S(=O)(=O)c2ccc(Br)cc2O[C@H]1CN(C)C(=O)Cc1ccncc1,.,-5,.,.,.,.
CCOc1ccc2nc(NC(=O)c3cccc(N4C(=O)CCC4=O)c3)sc2c1,.,56*,.,.,.,.
Cc1sc2ncnc(N3CCC(C(=O)Nc4nc(-c5cccs5)cs4)CC3)c2c1C,-54*,31,.,.,.,.
Cc1nc(C(F)(F)F)ccc1C(=O)N1CCC(C)(C(=O)NS(=O)(=O)C2CC2)C1 (centres undefined),.,-9,.,.,.,.
O=[N+]([O-])c1cccc(S(=O)(=O)Nc2ccc(-c3ccc(N4CCOCC4)nn3)cc2)c1,5,1,.,.,.,.
Cc1ccc(S(=O)(=O)N/N=C/c2c(C)nn(-c3ccccc3)c2C)cc1,-54*,-11,-3,10,1,1
CC(C)C[C@H]1CN([C@@H](Cc2ccccc2)CN2CCC[C@H]2CN2C(=O)C(=O)NC[C@@H]2Cc2ccc(O)cc2)C(=O)C(=O)N1CC1CCCCCC1,.,3,.,.,.,.
NC(=O)c1sc2nc(-c3ccco3)ccc2c1N,14,-9,-33,18,26,2
O=C(Cn1c(=O)c2cccn2c2ccccc21)Nc1cc(F)ccc1F,-57*,-10,.,.,.,0
CCCCCCCCN1C(=O)[C@H](CC(=O)N2CCCCC2)C[C@@]2(C(=O)OC)CCCCC=C12,.,6,.,.,.,.
Cc1[nH]nc(C(F)(F)F)c1N=NN1CCOCC1,.,78*,.,.,.,.
Cc1ccc2nc(Cl)c(C#N)cc2c1,6,-5,-17,-9,7,1
Cc1ccc(NC(=O)CCS(=O)(=O)c2ccc3nc(C)sc3c2)c(C)c1,.,11,.,.,.,.
COc1cc(C(=O)Oc2ccccc2/C=N/NC(=O)c2ccc(Cl)cc2)cc(OC)c1OC,19,45,-35,37,-10,-1
COc1ccc(N(C)C(=O)c2oc(=O)c3ccccc3c2-c2ccccc2)c(OC)c1,-79*,-2,.,2,.,0
O=C(Nc1ccc(F)cc1F)c1cc2nc3c(c(C(F)(F)F)n2n1)CCCC3,-55*,5,-5,6,0,-1
CCn1c2c(c3cc(Cl)ccc31)CCCC2=O,-1,-3,14,-17,5,64*
SMILES,HSF1 inh,TRAIL sens C8,STAT1 blocker,PPC-1+TRAIL kill,STAT3 inh,HSP90 refold inh
C/C(=N\NC(=O)c1cc2ccccc2cc1O)c1cc2ccccc2o1,4,11,.,5,.,-2
CC(C)(C)Cc1c(-c2ccco2)nc2ccc(Cl)cn12,.,-9,.,.,.,.
Cc1ccc(-c2cc(C(=O)N3CCN(c4ccccc4O)CC3)c3ccccc3n2)o1,22,65*,.,.,.,-5
CCOC(=O)[C@]12CCCC=C1N(Cc1ccc3c(c1)OCO3)C(=O)[C@H](CC(=O)NCc1ccc(C)o1)C2,.,-1,.,.,.,.
CC(C)(C)C1CCc2sc(C(=O)NNC(=O)CCl)cc2C1 (centres undefined),13,88*,-30,15,7,-3
Cc1ccc(C)c(NC(=S)NC(NC(=O)Cc2cccc3ccccc23)C(Cl)(Cl)Cl)c1 (centres undefined),.,85*,-1,18,8,-4
O=C(N/N=C/c1cccc(OC(=O)c2ccco2)c1)c1ccc(F)cc1,31,71*,-25,44,20,-1
Cc1ccc(/C=C2\SC(=S)N(CC(=O)Nc3cccnc3)C2=O)cc1,12,-3,-6,5,9,-6
CN1CCN(CC(=O)n2c3c(c4ccccc42)CCCC3)CC1,-64*,13,3,18,-15,1
O=C1Nc2ccccc2N(C(=O)c2ccc3ccccc3c2)C1c1nc2ccccc2[nH]1 (centres undefined),.,58*,.,.,.,.
CS/C(N)=N/N=C/c1cc(C)ccc1O,86,64*,.,39,.,7
CCC(C)(C)NC(=O)Cc1ccc(C)cc1,-3,1,14,37,-3,5
Oc1ccc(CN2CCCc3ccccc32)c2cccnc12,-69*,26,6,20,-3,1
CCOc1cc(C(=O)NCc2ccccc2)ccc1OCC(=O)N1CCOCC1,-77*,4,0,9,5,1
Nc1ccc(-c2nc3cc([N+](=O)[O-])ccc3o2)cc1,29,32,.,23,.,6
CC(C)CNC(=O)c1c(F)c(F)c(F)c(F)c1F,-3,0,-8,15,0,3
N#Cc1c(C#N)c(SSc2c(C#N)c(C#N)c(N)n2-c2ccccc2)n(-c2ccccc2)c1N,.,79*,.,.,.,.
CN(C)CCCn1cnc2c(c1=N)C(c1ccccc1)c1ccc3ccccc3c1O2 (centres undefined),1,71*,.,.,.,1
Cc1ccc(S(=O)(=O)N=N/C=C2\C=CC=CN2O)cc1,.,-1,.,.,.,.
COc1cccc(-c2cc(CNC(=O)[C@H]3O[C@@H](n4ccc(=O)[nH]c4=O)[C@H](O)[C@@H]3O)no2)c1,.,9,.,.,.,.
CCOc1cc(OCC)cc(C(=O)N2CCC[C@H]2C(=O)N2CCC[C@H]2C(=O)N[C@H](C)c2ccccc2)c1,.,-14,.,.,.,.
COc1cccc(N2CCN(C(=O)CCNS(=O)(=O)c3ccc4c(c3)c(=O)n(C)c(=O)n4C)CC2)c1,-1,-7,5,8,-4,-1
O=S(=O)(NC(CO)Cc1ccccc1)c1ccc(Br)cc1F (centres undefined),.,2,.,.,.,.
CCCCC[C@@H](C)N1C[C@H](COCc2ccccc2)Oc2cc(N3CC[C@H](O)C3)ccc2S1(=O)=O,.,0,.,.,.,.
CSc1nnc(SCC(=O)N(C)c2c(N)n(Cc3ccccc3)c(=O)[nH]c2=O)s1,-4,-2,.,.,.,.
CC1(C)N=C(N)N=C(N)N1CCCCc1ccccc1,.,67*,.,.,.,.
COCCOCCn1c(/C=C/c2ccccc2)nc2ccccc21,32,53*,-42,48,31,1
CC(C)N(Cc1ccccc1)C(=O)COC(=O)c1cnc(Cl)c(Cl)c1,.,75*,.,.,.,.
